Among all 360,000 compounds or so, about 3,700 (1%) were called active. The list comes from a sample in which actives are over-represented; it also holds similar structures and randomly drawn compounds. Values without a mark were called inactive. Cut-off read from the data, not from the text of the source: active = activation above about 30%; inactive = the rest.

D(1A) dopamine receptor (Homo sapiens), sequence (P21728 whole entry, looked up): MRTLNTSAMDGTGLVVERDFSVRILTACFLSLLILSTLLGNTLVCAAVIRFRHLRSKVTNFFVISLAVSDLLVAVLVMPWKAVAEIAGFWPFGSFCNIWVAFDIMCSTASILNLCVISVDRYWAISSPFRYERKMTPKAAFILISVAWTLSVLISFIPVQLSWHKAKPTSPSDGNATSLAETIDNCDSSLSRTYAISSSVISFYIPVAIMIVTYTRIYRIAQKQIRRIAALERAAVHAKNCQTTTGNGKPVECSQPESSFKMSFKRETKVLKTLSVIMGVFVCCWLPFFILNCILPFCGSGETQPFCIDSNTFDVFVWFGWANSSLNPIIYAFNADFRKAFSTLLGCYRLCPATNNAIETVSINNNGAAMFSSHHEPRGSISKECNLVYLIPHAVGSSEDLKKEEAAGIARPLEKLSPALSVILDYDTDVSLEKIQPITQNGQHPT

For this assay, the target named is D(1A) dopamine receptor (Homo sapiens) (UniProt P21728). Description: Allosteric Agonists of the Human D1 Dopamine Receptor: qHTS. Note: 0% is about no effect. Particulars: HEK293 T-REx D1 cells, calcium flux, agonist mode; at 2 µM; stronger effect = higher value. The method, boiled down:
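Agonism was scored from calcium flux recorded over 180 s (1 read/s) after pintool compound addition, following a 10-cycle baseline. Cells were inducible force-coupled HEK293 TREx D1, plated overnight at 30 C and loaded with no-wash calcium dye.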
As for `O=C(Nc1nnc(S(=O)(=O)N2CCCc3ccccc32)s1)c1cccc(F)c1`, the activation was 0.00305%. As for `Cc1cc(C)cc(NS(=O)(=O)c2cc3c(cc2C)NC(=O)CO3)c1`, the activation is 3.6%. Then `CCOC(=O)c1c(NC(=O)/C(C#N)=C/c2ccccc2)sc2c1CCC2`, with 0.119%. In the case of `COc1cc(C(=O)NCc2ccc(-n3cccc3)cc2)cc(OC)c1OC`, the activation was 4.24%. For the molecule `Cc1ccc(C)c(NC(=O)C2CCCN(S(=O)(=O)c3cn(C)cn3)C2)c1` (stereo not drawn), the activation was -0.383%. For the molecule `Cc1cc(C(=O)NNC(=S)Nc2ccccc2C)cs1`, the activation was 2.41%. On to `CN(C)CCCn1c(-c2ccc(Cl)cc2)csc1=Nc1ccccc1`, for which the activation is 39% (active). For the molecule `CCOC(=O)c1ccc(NC(=O)C2CCN(S(=O)(=O)c3ccc4c(c3)CCCC(=O)N4)CC2)cc1`, the activation is -0.195%. On to `COc1ccc(Cl)cc1NC(=O)CSc1nc(=O)[nH]c2c1CCCC2`, for which the activation is 6.85%.

Take `Cc1ccc(OC(=O)CSc2nnc(-c3cccs3)o2)cc1`: the activation was 1.31%. `Cc1cc(C)c(NC(=O)C[N+](C)(C)CC(O)COc2cccc3ccccc23)c(C)c1` (stereo not drawn): the activation is 62.2% (active). As for `CCNS(=O)(=O)c1cc(-c2nnc(Nc3cccc(C(F)(F)F)c3)c3ccccc23)ccc1C`, the figure is 4.19%; as for `CCOc1ccc(CNC(=O)Cn2cc3c(n2)-c2c(oc(C(=O)N4CCCC4)c2C)CC3)cc1`, 0.642%; as for `Cc1cccc(NC(=O)C2CCN(S(=O)(=O)c3c(C)noc3/C=C/c3ccco3)CC2)c1`, 1.4%. Consider `O=C(NCc1nnc(C(=O)Nc2ccc(C(F)(F)F)cc2Cl)o1)c1ccccc1`, for which the activation is -0.686%.

For `CCOC(=O)/C(C#N)=C\c1c(C)cc(C)c(COC(C)=O)c1C`, the activation was 0.226%. Regarding `O=C(Nc1cccc(-c2cccc(Cl)c2)c1)C1CCN(C2CCC2)CC1`, the activation was 33.2% (active). Turning to `Cc1c(CCO)sc[n+]1CC(=O)OC12CC3CC(CC(C3)C1)C2`, the activation is 2.73%.

For `COc1ccc(S(=O)(=O)NCc2cccn2Cc2cccc(C)c2)cc1Cl`, the activation was 33.8% (active). `COC(=O)CN1C(=O)CSc2ccc(S(=O)(=O)Nc3cc(C)ccc3C)cc21`: the activation was -2.48%. For `COc1ccccc1C(=O)Nc1c(C(=O)N(C)Cc2ccccc2)sc2nc(C)c(Cl)c(C)c12`, the activation was 1.11%. As to `CCOC(=O)c1c(NC(C)=O)c2c3c(sc2n1Cc1c(C)cc(C)cc1C)CCCC3`, the activation was 1.79%.

Regarding `C=CCC1=C/C(=C\c2c(N)n3nc(CC(=O)N4CCOCC4)sc3nc2=O)C=C(OC)C1=O`, the activation was 38.1% (active). Regarding `CC(C)c1ccc(Cn2c(COc3ccccc3)nc3ccccc32)cc1`, the activation was 32.7% (active). On to `Cc1oc(-c2ccccc2)nc1Cn1c(SCc2cccc(C(F)(F)F)c2)nc2cccnc21`, for which the activation is 3.89%. `COc1cccc(CNCc2c(C(=O)O)n(Cc3ccc(C)cc3)c3cc(C)ccc23)c1OC`: the activation was 0.928%. Consider `O=C(Nc1ccc2c(c1)OCO2)c1cc(-c2cccc(Cl)c2)on1`, for which the activation was -1.41%. On to `O=C(NCCc1ccc(Cl)cc1)c1ccc2c(c1)N(Cc1ccc(F)cc1)C(=O)CS2`, for which the activation was -1.03%.

For the origin of these results see PubChem BioAssay AID504660 (National Center for Advancing Translational Sciences (NCATS), 2011).
